# Bioassay records as filed in PubChem.
# ST2 inh: IL1RL1 inhibition; AlphaLISA ST2-Fc/biotin-IL-33 interaction, 1 h; inhibition, % for hits at 17 µM; 2.3% of 78,000 active; AID 1259354; in the data active = inhibition above about 30%
# Target sequence (Q01638 whole entry, looked up): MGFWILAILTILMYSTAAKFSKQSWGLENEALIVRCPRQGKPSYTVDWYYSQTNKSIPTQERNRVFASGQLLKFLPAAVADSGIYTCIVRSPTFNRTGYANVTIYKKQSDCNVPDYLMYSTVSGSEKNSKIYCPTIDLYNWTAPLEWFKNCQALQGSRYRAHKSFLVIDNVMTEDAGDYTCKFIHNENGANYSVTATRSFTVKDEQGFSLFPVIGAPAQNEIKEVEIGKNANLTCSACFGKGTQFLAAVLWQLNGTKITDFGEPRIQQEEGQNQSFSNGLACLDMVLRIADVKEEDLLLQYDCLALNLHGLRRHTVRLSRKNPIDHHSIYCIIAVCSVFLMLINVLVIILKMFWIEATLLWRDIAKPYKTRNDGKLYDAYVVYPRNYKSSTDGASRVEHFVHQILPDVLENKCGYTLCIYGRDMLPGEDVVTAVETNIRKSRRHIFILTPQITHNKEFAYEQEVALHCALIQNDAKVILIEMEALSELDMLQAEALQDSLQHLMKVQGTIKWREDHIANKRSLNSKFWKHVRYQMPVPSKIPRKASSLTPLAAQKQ
# Starred values were filed as active, the others as inactive; i = inactive; ! = not active in a repeat. Shown is part of a subset that was picked to be rich in hits.
SMILES,ST2 inh
COCCn1c(CN2CCOCC2)nc2c1c(=O)[nH]c(=O)n2C,i
CC(C)Cc1cc(C(=O)NC2CC(=O)N(C3CCCCCC3)C2)nc(=O)[nH]1 (stereo unspecified),i
CCC(=O)OCCNc1cc(C)c2noc3c2c1C(=O)c1ccccc1-3,33.0%*
Cn1c(=O)n(C)c2cc(N=Cc3cc(Br)ccc3O)ccc21,31.0%*
CC(Cn1nc(C2CCNCC2)n(-c2ccccc2)c1=O)N1CCOCC1 (stereo unspecified),i
O=c1/c(=C\c2cccc([N+](=O)[O-])c2)sc2nc3ccccc3n12,i
CCCC(=O)Nc1ccc(C(=O)Nc2ccccc2C(=O)O)cc1,i
COc1ccccc1CNC(=O)C1c2cc(OC)c(OC)cc2C(=O)N(C)C1c1ccccc1F (stereo unspecified),i
COc1ccc(F)c(F)c1-c1nccn1CCCc1nn[nH]n1,i
Nc1cc(S(=O)(=O)c2ccc(O)c(N)c2)ccc1O,i
COc1ccccc1/C=C1\C(=O)N(c2ccc(Cl)cc2Cl)N=C1C,i
Cc1cc2ccccc2c(=O)n1CC(=O)NCC(=O)N1CCCCCC1,i
Cc1ccc(-c2csc(Nc3ccc(F)cc3)n2)cc1,i
c1cncc(-c2nnc([C@H]3CCN(Cc4ccncc4)C3)o2)c1,i
N#C/C(=C\Nc1ccc(S(N)(=O)=O)cc1)c1nc(-c2ccc(Cl)cc2)cs1,i
CCCOc1ccc(C(=O)Nc2cc(Cl)ccc2Cl)cc1,i
O=C(NC1CCCCCC1)c1cc2cc3ccc(Cl)cc3nc2o1,36.0%*!
CCCCOc1ccc(CN2CCN(c3ccccc3F)CC2)cc1,i
CCC1CN(Cc2cnc(OC)nc2)CCC(=O)N1Cc1ccccc1 (stereo unspecified),i
CCCOc1ccc(C(O)=C2C(=O)C(=O)N(c3nccs3)C2c2cccs2)cc1 (stereo unspecified),i
C/C=C/COC(=O)C1=C(C)NC(=O)NC1c1ccc(OCc2ccccc2)c(OC)c1 (stereo unspecified),i
CCCCN(C)CCCNC(=O)c1ccc2c(c1)NC(=O)C(N1CCOCC1)S2 (stereo unspecified),i
CN1CCN(Cc2ccc(OCc3ccccc3)cc2)CC1,i
Cc1ccc(N2C(=O)[C@H]3[C@@H](C2=O)[C@@]2(CO)C=C[C@H]3O2)cc1,i
O=S(=O)(c1ccccc1)N1c2ccccc2-c2ccccc2S1(=O)=O,i
SMILES,ST2 inh
Cc1ccc(/C=C2\CS/C(=C\c3ccc(C)o3)C2=O)o1,60.0%*
O=C(NCc1ccco1)c1cc2cc3ccc(Cl)cc3nc2o1,34.0%*
O=c1n(CCCn2cccc2)nc(C2CCNCC2)n1-c1ccccc1,30.0%*
CC1=CC(=NC(=NS(=O)(=O)c2ccc(C)cc2)c2ccccc2)C(C)=CC1=O,44.0%*
Cc1[nH]c2ccccc2c1C(=O)CCC(=O)O,i
O=C(Nc1ccccc1)Oc1c(Cl)cc(Cl)cc1Br,i
COC(=O)COc1ccc2oc(C)c(C(=O)OC(C)C)c2c1,i
CC(C)C(=O)NC1CC(=O)N(c2cccc(F)c2)C1 (stereo unspecified),i
c1cncc(CNc2c3ccccc3nc3ccccc23)c1,i
Cc1nc2ccc3nc(NC(=O)c4ccccc4Cl)sc3c2s1,i
CCc1ccc(N=Cc2cc(Br)ccc2O)cc1,36.0%*
CCOc1ccc(-n2c(=O)[nH]cc(C(=O)Nc3ccc4c(c3)OCCO4)c2=O)cc1,i
CCCN(Cc1cccnc1)C(=O)c1cccc(C(=O)OC)c1,i
O=C(Nc1c(C(=O)O)oc2ccccc12)c1ccccc1,i
COCCCNc1nc2c(c(=O)n(C)c(=O)n2C)n1Cc1ccccc1F,i
O=C(CSc1nccc(=O)[nH]1)n1c2c(c3ccccc31)CCCC2,i
CC(=O)n1c2ccccc2c2c1c1ccccc1n2C,i
Cn1c(=O)cc(C(=O)N2CCNC(C(=O)O)C2)c2ccccc21 (stereo unspecified),i
Oc1c(Cl)cc(Br)cc1C=Nc1ccccc1,i
Cc1ccc(C)n1-c1cccc(C(=O)O)c1,96.0%*
C=CCOC(=O)C1=C(C)Nc2nnnn2C1c1cccnc1 (stereo unspecified),i
COc1cc(NC(=O)c2ccc(C)c(Cl)c2)c(OC)cc1Cl,i
Cc1[nH]n(-c2ccccc2)c(=O)c1C(c1ccco1)c1c(C)[nH]n(-c2ccccc2)c1=O,51.0%*
CCN(CC)c1ccc(N)c(C)c1,53.0%*
CCOC(=O)C1=NN(c2ccccc2)C2C(=O)N(c3ccccc3Cl)C(=O)C12 (stereo unspecified),i
CCOc1cc(C=C2C(=O)c3ccccc3C2=O)ccc1OC(C)C(=O)O (stereo unspecified),i
Cc1ccc(S(=O)(=O)N=C(Nc2ccccn2)c2ccccc2)cc1,i
O=C(C1CCCN1S(=O)(=O)c1cccc2nsnc12)N1CCCCC1 (stereo unspecified),i
O=C(C[C@@H]1O[C@H](CNC(=O)c2cccc(F)c2)[C@@H](O)[C@H]1O)NCc1ccc(F)cc1,i
Cc1ccccc1-n1nc([N+](=O)[O-])c(=NCc2ccc3c(c2)OCO3)n1O,i
